# Measured values from PubChem BioAssay (NCATS).
# A number with no mark means an inactive call. Inconclusive results are not listed. Entries that show only a call come without a potency. Activity calls are given as the source filed them. Calls follow the shape of the dose curve; as a rule, active = well fitted curve in the direction sought with a large enough effect; inconclusive = small, poorly fitted or top-dose-only effect, or another doubt; inactive = no such curve, though single readings can be large; an effect the other way counts as inactive or inconclusive.
# What was measured:
# [1] = molecular target: Rap guanine nucleotide exchange factor 3 (Homo sapiens) (UniProt O95398); experiment: Confirmatory qHTS for antagonist of cAMP-regulated guanine nucleotide exchange factor 3 (EPAC1) (AID 1645880); also: nearly all actives have a fitted effect of over 55% in size; also: potency is read from the fitted curve at half-maximal effect
# How it was run: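 Nucleotide exchange uses 100 nM EPAC1, 250 nM RAP1B-BODIPY-GDP and 50 uM GDP, with compounds in a concentration-titration series. After 5 min at room temperature, fluorescence (480 nm ex/540 nm em) is read every 5 min for 30 min. Data are normalized to control ATA and DMSO.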
# [2] = molecular target: Rap guanine nucleotide exchange factor 3 (Homo sapiens) (UniProt O95398); experiment: Confirmatory qHTS for agonist of cAMP-regulated guanine nucleotide exchange factor 3 (EPAC1) (AID 1645881); also: nearly all actives have a fitted effect of over 75% in size; also: potency is read from the fitted curve at half-maximal effect;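 as to activation: EPAC1 catalysed release of BODIPY-GDP from Rap1B seen as fluorescence loss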
# [3] = molecular target: Rap guanine nucleotide exchange factor 4 (Homo sapiens) (UniProt Q8WZA2); experiment: Confirmatory qHTS for agonist of cAMP-regulated guanine nucleotide exchange factor 4 (EPAC2) (AID 1645884);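 also: nucleotide exchange releases bodipy-GDP from Rap1 and this lowers its fluorescence; nearly all actives have a fitted effect of over 65% in size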; also: potency is read from the fitted curve at half-maximal effect
# [4] = molecular target: Rap guanine nucleotide exchange factor 3 (Homo sapiens) (UniProt O95398); experiment: Counterscreen qHTS for antagonist of cAMP-regulated guanine nucleotide exchange factor 3 (EPAC1) (AID 1645888);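 also: fluorescence loss as bound BODIPY-GDP is released from Rap1B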
# How it was run: (§1)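 Measured: fluorescence of BODIPY-GDP bound to Rap1B, which falls as exchange proceeds. Conditions include 50 uM competing GDP, 5 and 30 min reads, and a later cAMP challenge for antagonist detection.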
# [5] = molecular target: Rap guanine nucleotide exchange factor 3 (Homo sapiens) (UniProt O95398); experiment: Counterscreen qHTS for agonist of cAMP-regulated guanine nucleotide exchange factor 3 (EPAC1) (AID 1645889); also: nearly all actives have a fitted effect of over 40% in size; also: potency is read from the fitted curve at half-maximal effect
# How it was run: as §1
# [6] = molecular target: Rap guanine nucleotide exchange factor 4 (Homo sapiens) (UniProt Q8WZA2); experiment: Confirmatory qHTS for antagonist of cAMP-regulated guanine nucleotide exchange factor 4 (EPAC2) (AID 1645885); also: nearly all actives have a fitted effect of over 25% in size
# [7] = molecular target: Tumor susceptibility gene 101 protein (Homo sapiens) (UniProt Q99816); experiment: qHTS Assay for Iinhibitors of HIV-1 Budding by Blocking the Interaction of PTAP/TSG101: Hit Validation (AID 651600); also: potency is read from the fitted curve at half-maximal effect; nearly all actives have a fitted effect of over 70% in size
# How it was run: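 Displacement of a FITC-labeled PTAP-motif peptide (50 nM) from the Tsg101 binding domain (10 uM) was monitored by fluorescence polarization after a 20 min room-temperature incubation.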
# [8] = qHTS for Inhibitors of the vitamin D receptor (VDR): Hit Validation using a Texas Red Assay (AID 602201); also: potency is read from the fitted curve at half-maximal effect
# How it was run: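 Fluorescence polarization (Ex 595/Em 615 nm) of Texas Red (7 nM) with 1.5 uM VDR-LBD and LG19078 (final concentrations). Compounds were incubated for 2 hours at room temperature.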
# [9] = molecular target: Cytochrome P450 3A4 (Homo sapiens) (UniProt P08684); experiment: qHTS Assay for Inhibitors and Substrates of Cytochrome P450 3A4 (AID 884); also: series mostly up to about 57 µM; nearly all actives have a fitted effect of over 50% in size
# How it was run: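 20 nM human CYP3A4 with 25 uM Luciferin-PPXE (at KM) in 200 mM KPO4, preincubated 10 min with compound; NADPH regeneration started a 60 min RT reaction. Luciferin detected by luminescence, normalized to 57 uM ketoconazole as full inhibition.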
# [10] = molecular target: DNA dC->dU-editing enzyme APOBEC-3G (Homo sapiens) (UniProt Q9HC16); experiment: qHTS for inhibitors of Vif-A3G interactions: Validation (AID 588379)
# How it was run: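 HeLa cells stably expressing Vif and A3G-eYFP, 700 cells/well, incubated overnight at 37 deg C, then exposed to compound overnight at 37 deg C. Inhibition of Vif-mediated degradation read as increased yellow fluorescence (Ex 488/Em 500-530) by laser-scanning cytometry.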
# Rap guanine nucleotide exchange factor 3 (Homo sapiens), sequence (O95398 whole entry, looked up): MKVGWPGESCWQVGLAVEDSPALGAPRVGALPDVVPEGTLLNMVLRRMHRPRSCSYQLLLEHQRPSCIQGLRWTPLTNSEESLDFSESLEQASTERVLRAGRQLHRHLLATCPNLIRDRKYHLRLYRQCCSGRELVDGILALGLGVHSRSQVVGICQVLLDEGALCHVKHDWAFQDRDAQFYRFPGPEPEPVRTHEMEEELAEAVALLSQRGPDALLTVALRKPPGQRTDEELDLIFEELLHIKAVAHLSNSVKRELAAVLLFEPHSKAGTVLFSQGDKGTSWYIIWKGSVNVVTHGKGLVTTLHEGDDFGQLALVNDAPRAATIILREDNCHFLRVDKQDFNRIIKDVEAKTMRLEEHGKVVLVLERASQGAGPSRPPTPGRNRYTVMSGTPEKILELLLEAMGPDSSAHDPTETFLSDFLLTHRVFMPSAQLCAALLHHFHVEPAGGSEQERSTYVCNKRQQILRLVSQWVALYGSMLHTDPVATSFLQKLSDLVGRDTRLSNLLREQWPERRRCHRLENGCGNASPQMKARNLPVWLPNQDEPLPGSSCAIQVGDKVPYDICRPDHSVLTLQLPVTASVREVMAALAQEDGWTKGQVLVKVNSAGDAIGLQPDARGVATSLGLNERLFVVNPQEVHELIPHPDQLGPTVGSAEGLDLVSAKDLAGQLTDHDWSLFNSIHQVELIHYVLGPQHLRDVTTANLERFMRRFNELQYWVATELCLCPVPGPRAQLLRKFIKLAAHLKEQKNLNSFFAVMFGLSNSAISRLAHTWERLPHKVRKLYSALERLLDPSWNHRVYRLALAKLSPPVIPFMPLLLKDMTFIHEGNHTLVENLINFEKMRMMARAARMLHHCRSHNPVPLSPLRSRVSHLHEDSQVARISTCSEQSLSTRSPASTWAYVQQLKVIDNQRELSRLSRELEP
# Rap guanine nucleotide exchange factor 4 (Homo sapiens), sequence (Q8WZA2 whole entry, looked up): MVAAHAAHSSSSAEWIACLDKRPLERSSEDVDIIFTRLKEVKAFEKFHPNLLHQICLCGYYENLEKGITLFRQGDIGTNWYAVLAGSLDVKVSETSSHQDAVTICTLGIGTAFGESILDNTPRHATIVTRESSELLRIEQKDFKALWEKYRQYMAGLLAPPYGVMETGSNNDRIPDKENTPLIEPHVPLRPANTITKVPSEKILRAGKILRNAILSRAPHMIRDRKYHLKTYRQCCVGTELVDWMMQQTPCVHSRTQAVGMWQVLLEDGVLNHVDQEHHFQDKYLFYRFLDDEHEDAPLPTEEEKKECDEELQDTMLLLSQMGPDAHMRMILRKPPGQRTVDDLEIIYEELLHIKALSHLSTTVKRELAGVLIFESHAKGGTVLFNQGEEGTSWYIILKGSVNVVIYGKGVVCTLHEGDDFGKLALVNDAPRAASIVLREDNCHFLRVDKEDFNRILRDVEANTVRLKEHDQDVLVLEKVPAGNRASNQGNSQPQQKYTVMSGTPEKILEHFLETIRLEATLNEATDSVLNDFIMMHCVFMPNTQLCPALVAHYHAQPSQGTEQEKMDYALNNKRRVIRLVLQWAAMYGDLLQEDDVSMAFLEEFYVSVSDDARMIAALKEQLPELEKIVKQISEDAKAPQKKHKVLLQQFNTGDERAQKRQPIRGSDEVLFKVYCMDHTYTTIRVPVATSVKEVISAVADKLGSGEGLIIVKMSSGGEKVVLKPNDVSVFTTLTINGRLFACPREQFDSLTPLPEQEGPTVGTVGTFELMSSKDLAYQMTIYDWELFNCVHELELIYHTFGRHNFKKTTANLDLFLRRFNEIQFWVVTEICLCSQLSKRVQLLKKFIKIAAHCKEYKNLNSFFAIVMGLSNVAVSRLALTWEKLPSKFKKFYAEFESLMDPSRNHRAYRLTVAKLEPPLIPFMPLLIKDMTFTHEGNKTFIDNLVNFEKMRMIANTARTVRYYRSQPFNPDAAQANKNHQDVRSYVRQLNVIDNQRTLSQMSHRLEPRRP
# DNA dC->dU-editing enzyme APOBEC-3G (Homo sapiens), sequence (Q9HC16 whole entry, looked up): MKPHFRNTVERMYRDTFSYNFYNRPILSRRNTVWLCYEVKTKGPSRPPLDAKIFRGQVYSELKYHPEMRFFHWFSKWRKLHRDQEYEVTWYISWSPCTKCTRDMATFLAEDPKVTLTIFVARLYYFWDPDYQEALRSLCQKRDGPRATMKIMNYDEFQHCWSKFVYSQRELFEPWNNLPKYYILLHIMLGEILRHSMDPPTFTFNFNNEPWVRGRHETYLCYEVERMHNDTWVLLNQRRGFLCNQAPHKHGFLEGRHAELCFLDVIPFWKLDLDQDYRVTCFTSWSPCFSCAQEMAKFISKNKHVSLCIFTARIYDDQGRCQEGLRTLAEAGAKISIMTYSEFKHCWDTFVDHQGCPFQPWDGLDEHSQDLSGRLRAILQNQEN
# Cytochrome P450 3A4 (Homo sapiens), sequence (P08684 whole entry, looked up): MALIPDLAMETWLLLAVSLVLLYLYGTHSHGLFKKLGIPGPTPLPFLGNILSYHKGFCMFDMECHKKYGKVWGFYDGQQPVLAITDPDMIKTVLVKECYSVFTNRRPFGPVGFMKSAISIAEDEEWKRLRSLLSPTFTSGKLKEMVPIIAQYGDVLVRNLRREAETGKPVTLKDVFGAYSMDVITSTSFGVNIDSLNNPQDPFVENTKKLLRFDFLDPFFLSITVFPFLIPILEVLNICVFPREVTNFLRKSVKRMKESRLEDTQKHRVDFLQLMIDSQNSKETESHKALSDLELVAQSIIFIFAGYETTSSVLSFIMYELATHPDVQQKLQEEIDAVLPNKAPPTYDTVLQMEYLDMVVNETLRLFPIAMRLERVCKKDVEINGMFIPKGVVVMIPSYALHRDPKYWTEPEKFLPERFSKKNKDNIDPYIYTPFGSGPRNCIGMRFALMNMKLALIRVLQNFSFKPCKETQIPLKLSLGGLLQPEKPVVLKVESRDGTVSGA
# Tumor susceptibility gene 101 protein (Homo sapiens), sequence (Q99816 whole entry, looked up, the tested form may be a part): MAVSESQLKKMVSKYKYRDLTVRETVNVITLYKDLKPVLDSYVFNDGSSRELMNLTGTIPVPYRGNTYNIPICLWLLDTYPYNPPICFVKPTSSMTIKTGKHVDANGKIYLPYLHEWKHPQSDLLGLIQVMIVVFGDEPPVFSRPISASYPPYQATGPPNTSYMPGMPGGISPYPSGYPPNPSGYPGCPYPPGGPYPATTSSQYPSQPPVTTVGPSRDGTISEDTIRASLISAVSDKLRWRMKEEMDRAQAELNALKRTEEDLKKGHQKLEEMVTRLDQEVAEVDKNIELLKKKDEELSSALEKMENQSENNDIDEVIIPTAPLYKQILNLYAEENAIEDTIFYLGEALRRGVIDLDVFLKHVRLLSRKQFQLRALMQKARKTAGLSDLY
smiles,measurement,setting,value
Cc1cc(C=C(C#N)C#N)ccc1N1CCCC1,Potency,[1],inactive
same,Potency,[2],100 µM (active)
same,Potency,[3],112 µM (active)
same,outcome,[4],inactive
same,Potency,[5],28.2 µM (active)
COC(=O)C1=C(c2cc3ccccc3s2)C[C@@H]2CC[C@H]1N2C(=O)NC1CC1,Potency,[1],inactive
same,Potency,[2],inactive
same,Potency,[3],inactive
same,Potency,[6],inactive
same,Potency,[5],inactive
CCN(CC)c1ccc(N=Cc2c(O)n(CCC3=CCCCC3)c(=O)[nH]c2=O)cc1,Potency,[1],75.7 µM (active)
same,Potency,[2],inactive
same,Potency,[3],inactive
same,Potency,[6],inactive
same,outcome,[4],inactive
same,Potency,[5],inactive
O=[N+]([O-])c1ccc(NCc2ccccc2)c2nonc12,Potency,[7],1.03 µM (active)
same,Potency,[1],inactive
same,Potency,[2],8.91 µM (active)
same,Potency,[3],100 µM (active)
same,Potency,[6],inactive
same,Potency,[5],22.4 µM (active)
Cn1cccc1/C=C1/C(=O)NC(=S)N(Cc2ccc(F)cc2)C1=O,Potency,[1],31.6 µM (active)
same,Potency,[2],inactive
same,activation,[3],"0.836% [at 17.1 µM, percent relative to cAMP agonist control]"
same,"activity change, negative = inhibition",[6],-22.8% [at 12.7 µM]
same,activation,[5],10.8% [at 30.8 µM]
COC(=O)C1=C(c2cc3ccccc3s2)C[C@@H]2CC[C@H]1N2C(=O)NCc1ccc(C(F)(F)F)cc1,Potency,[1],inactive
same,Potency,[2],inactive
same,Potency,[3],inactive
same,Potency,[6],inactive
same,Potency,[5],inactive
Cc1ccccc1N1C(=O)NC(=O)/C(=C\c2ccc3c(c2)CCCN3Cc2ccccc2)C1=O,Potency,[8],28.2 µM (active)
same,Potency,[1],16.9 µM (active)
same,Potency,[2],inactive
same,Potency,[3],inactive
same,outcome,[4],inactive
O=[N+]([O-])c1ccc(CN2CC=C(c3ccccc3)CC2)cc1,Potency,[1],inactive
same,Potency,[2],inactive
same,activation,[3],"0% [at 17.1 µM, percent relative to cAMP agonist control]"
same,"activity change, negative = inhibition",[6],0.463% [at 12.7 µM]
same,activation,[5],8.24% [at 30.8 µM]
Cc1ccc(-n2c(O)c(/C=C/C=Nc3ccccc3)c(=O)[nH]c2=O)cc1,Potency,[1],inactive
same,Potency,[2],inactive
same,Potency,[3],inactive
same,Potency,[5],44.7 µM (active)
CC(C)C/C(=N/O)c1cn(C)c2ccccc12,Potency,[1],inactive
same,Potency,[2],inactive
same,Potency,[3],inactive
same,outcome,[4],inactive
same,Potency,[5],inactive
CN1CC[C@@]2(C)c3cc(O)ccc3N(C)[C@@H]12,Potency,[9],inactive
same,outcome,[10],inactive
same,Potency,[1],inactive
same,Potency,[2],inactive
same,Potency,[3],inactive
same,Potency,[6],inactive
same,Potency,[5],5.62 µM (active)
Cc1ccc(CN2CCCN(Cc3ccccc3C)S2(=O)=O)cc1,Potency,[1],inactive
same,Potency,[2],inactive
same,Potency,[3],inactive
same,Potency,[6],inactive
same,outcome,[4],inactive
same,Potency,[5],inactive
